PubChem BioAssay
Activity calls are given as the source filed them.

Legend:
[1] = anti-His antibody binders, primary screen, artefact control for SMM control protein annotation, biochemical, small-molecule microarray, 635 nm fluorescence (AID 1128); details: anti-His Alexa647 antibody binding, higher = more signal;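 note: score merges feature fluorescence with signal-to-noise for each printed compound spot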
[2] = system: Human papillomavirus type 1a E7 protein (residues 1-88); assay: HPV1a E7 small-molecule binders, primary screen, biochemical, small-molecule microarray, residues 1-88, 635 nm (AID 1129); details: small-molecule microarray binding, fluorescence 635 nm; higher = more signal
[3] = target: Focal adhesion kinase 1 (Homo sapiens) (UniProt Q05397); assay: small-molecule microarray binders of FAK, primary screen, biochemical, 635/667 nm fluorescence, BSA, DTT (AID 1130); details: PTK2 binding, 635 nm fluorescence, higher = more signal;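 note: composite of spot emission at 667 nm and signal to noise over triplicate slides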
[4] = system: Fibrinogen (Alexa647-labelled); assay: fibrinogen binders on compound microarrays, profiling panel, artefact control for SMM control-protein annotation, biochemical, small-molecule microarray, 635/667 nm fluorescence (AID 1131); details: fibrinogen-A647 binding fluorescence, higher = more signal;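 note: z-score merges 667 nm fluorescence with per-spot signal-to-noise over triplicate slides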
[5] = target: Follistatin (Homo sapiens) (UniProt P19883); assay: follistatin binders on small-molecule microarrays, primary screen, biochemical, small-molecule microarray, 635/667 nm fluorescence (AID 1132); details: FST binding, 635 nm fluorescence, higher = more signal
[6] = target: Fibroblast growth factor 2 (Homo sapiens) (UniProt P09038); assay: FGF2 binders on small-molecule microarrays, primary screen, biochemical, small-molecule microarray, 635/667 nm fluorescence (AID 1133); details: small-molecule microarray binding, FGF2, fluorescence 635/667; higher = more signal
[7] = mitochondrial membrane potential change in A549 cells, profiling panel, cell-based, JC-1 fluorescence, basal, 24 h, 100 nL (AID 1138); details: higher = more signal;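 note: A549 lung adenocarcinoma cells under basal conditions with no added stimulus; test concentration not given here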
Lefty1 = Lefty1 binders on small-molecule microarrays, primary screen, biochemical, small-molecule microarray, 635/667 nm fluorescence (AID 1139); details: small-molecule microarray binding, fluorescence 635/667; higher = more signal
[8] = system: wheat germ agglutinin (Triticum aestivum), Alexa647-labelled; assay: wheat germ agglutinin binders on compound microarrays, profiling panel, artefact control for SMM control-protein annotation, biochemical, small-molecule microarray, 635/667 nm fluorescence (AID 1140); details: WGA-A647 binding, 635 nm fluorescence, higher = more signal;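 note: score merges 667 nm feature emission with signal to noise over triplicate slides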
[9] = target: Luciferin 4-monooxygenase (Photinus pyralis) (UniProt P08659); assay: firefly luciferase enzyme inhibitors, primary screen, biochemical, luminescence, purified enzyme, 2006 set (AID 1141); details: SteadyGlo luminescence, 30 min, higher = more signal, called active from +8 up or from −8 down;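 note: cell-free assay with purified firefly luciferase at 100 ng per well in PBS; test concentration not given here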
Chain of Luciferin 4-monooxygenase (Photinus pyralis) (P08659 whole entry, looked up): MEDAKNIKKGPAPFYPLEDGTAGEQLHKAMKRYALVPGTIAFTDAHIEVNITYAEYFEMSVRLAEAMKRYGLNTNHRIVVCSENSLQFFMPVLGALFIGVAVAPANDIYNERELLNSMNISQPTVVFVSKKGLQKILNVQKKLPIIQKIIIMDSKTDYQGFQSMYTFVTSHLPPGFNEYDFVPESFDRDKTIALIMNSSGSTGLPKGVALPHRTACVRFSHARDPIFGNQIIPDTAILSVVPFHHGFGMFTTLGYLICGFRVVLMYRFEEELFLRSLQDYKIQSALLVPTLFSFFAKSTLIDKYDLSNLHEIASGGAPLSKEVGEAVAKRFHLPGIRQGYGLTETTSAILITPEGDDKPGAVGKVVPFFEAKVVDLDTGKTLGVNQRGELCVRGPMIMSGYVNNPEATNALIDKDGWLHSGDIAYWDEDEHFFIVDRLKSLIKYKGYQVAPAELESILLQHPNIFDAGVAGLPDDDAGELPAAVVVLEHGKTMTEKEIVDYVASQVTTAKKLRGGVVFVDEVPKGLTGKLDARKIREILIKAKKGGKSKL

Chain of Fibroblast growth factor 2 (Homo sapiens) (P09038 whole entry, looked up): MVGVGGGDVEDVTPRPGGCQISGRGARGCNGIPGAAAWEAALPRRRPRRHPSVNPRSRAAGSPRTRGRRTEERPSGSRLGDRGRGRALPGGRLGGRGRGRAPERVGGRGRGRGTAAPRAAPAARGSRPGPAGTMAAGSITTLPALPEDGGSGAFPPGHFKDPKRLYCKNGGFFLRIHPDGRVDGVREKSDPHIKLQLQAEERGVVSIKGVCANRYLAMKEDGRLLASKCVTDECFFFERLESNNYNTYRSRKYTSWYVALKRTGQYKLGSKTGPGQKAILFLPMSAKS
Chain of Focal adhesion kinase 1 (Homo sapiens) (Q05397 whole entry, looked up): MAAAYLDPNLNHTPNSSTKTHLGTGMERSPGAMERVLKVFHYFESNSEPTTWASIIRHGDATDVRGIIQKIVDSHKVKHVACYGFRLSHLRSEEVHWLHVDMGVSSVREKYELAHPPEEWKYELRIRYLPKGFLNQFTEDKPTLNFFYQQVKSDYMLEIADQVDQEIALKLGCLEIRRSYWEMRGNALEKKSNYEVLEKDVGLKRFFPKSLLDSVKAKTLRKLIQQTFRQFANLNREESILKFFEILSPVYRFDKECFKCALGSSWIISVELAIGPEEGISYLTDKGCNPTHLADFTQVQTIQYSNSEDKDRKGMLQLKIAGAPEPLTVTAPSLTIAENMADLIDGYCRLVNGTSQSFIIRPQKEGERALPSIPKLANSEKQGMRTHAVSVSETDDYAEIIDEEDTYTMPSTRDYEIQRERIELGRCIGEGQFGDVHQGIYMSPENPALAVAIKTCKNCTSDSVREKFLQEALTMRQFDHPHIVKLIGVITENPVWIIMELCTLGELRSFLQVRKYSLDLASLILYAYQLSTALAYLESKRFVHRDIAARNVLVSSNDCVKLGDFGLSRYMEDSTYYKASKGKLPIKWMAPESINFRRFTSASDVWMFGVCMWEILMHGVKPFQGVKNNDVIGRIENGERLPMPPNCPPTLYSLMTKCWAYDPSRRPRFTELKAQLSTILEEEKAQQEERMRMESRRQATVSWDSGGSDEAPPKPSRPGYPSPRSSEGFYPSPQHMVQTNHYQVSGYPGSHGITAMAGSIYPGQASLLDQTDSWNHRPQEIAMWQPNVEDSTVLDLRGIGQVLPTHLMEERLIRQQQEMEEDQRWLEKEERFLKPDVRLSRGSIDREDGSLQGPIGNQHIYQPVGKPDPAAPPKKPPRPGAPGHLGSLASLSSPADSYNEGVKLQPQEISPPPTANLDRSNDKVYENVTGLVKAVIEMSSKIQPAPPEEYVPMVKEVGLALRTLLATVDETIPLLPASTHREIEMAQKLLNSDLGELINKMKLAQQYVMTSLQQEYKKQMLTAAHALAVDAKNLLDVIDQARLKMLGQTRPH
Chain of Follistatin (Homo sapiens) (P19883 whole entry, looked up): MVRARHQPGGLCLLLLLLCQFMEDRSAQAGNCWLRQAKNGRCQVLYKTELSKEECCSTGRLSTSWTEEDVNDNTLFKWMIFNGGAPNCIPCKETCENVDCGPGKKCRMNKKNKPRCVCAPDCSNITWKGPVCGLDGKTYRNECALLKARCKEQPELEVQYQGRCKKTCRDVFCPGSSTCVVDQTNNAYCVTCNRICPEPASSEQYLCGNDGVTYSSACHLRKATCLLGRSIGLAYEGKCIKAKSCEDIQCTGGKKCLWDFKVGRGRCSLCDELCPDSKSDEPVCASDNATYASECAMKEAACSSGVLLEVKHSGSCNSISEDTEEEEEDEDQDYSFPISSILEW

Compound | composite z-score [1] | composite z-score [2] | composite z-score [3] | composite z-score [4] | composite z-score [5] | composite z-score [6] | z-score [7] | composite z-score (Lefty1) | composite z-score [8] | z-score [9]
C=CC[C@@]1(C(=O)N2CCCCC2)N=C(c2ccc(OCCCO)cc2)O[C@@H]1c1ccccc1N=[N+]=[N-] | 2.24 | 1.23 | 0.407 | 0.957 | 1.09 | 0.162 | -0.35 | 0.0928 | 1.06 | -10.4 (active)
COC(=O)[C@@]1(Cc2ccc(OC)cc2)[C@H]2c3cc(C(=O)N4CCCC4)n(CCCNc4ncc(C(F)(F)F)cc4Cl)c3C[C@H]2CN1C(=O)c1ccccc1 | 2.65 | 1.14 | 1.1 | 0.768 | 1.12 | -0.167 | -1.51 | 0.337 | 0.626 | 2.54 (inactive)
CC(C)(C)OC(=O)CC[C@]1(C(=O)NCCN2CCOCC2)COC(c2ccc(OCCCO)cc2)=N1 | 1.34 | 1.19 | 0.436 | 0.46 | 1.32 | 1.78 | -0.13 | 0.78 | 0.253 | 0.965 (inactive)
CN(C)CCCC[C@@H]1NC(=O)[C@H]2C[C@@H](C(=O)NCCCCCN)[C@@H](c3cccc(OCCO)c3)N2C1=O | 2.91 | 1.12 | 0.297 | 1.01 | 1.38 | 1.22 | 0.129 | 1.66 | 1.48 | -0.69 (inactive)
O=C(O)[C@H](Cc1ccccc1)n1cc(-c2ccccc2)nn1 | 0.347 | 0.6 | 0.218 | 0.368 | 0.571 | 0.607 | -0.469 | 0.206 | 0.651 | 0.899 (inactive)
C=C(CCCC)C(=O)CC[C@@H](OC(C)=O)c1ccc(CO)o1 | 0.184 | -0.261 | -0.437 | 0.513 | 1.36 | 1.8 | -0.683 | 1.64 | 0.201 | -1.3 (inactive)
CC(C)NC(=O)[C@@H]1c2ccccc2C(=O)N(C(C)C)[C@H]1c1ccc(CO)cc1 | -1.51 | -0.0425 | 0.459 | -0.782 | -0.681 | -0.963 | 1.58 | -0.936 | -0.608 | -0.784 (inactive)
COc1ccc([Si](C)(C)[C@@H]2[C@@H](CCn3cc(CCO)nn3)O[C@]3(C(=O)N(Cc4cccc(N5C(=O)c6cccc7cccc5c67)c4)c4ccccc43)[C@H]2C)cc1 | 1.18 | 1.16 | 0.321 | 0.556 | 1.16 | 0.672 | -1.1 | 1.23 | 0.509 | 0.178 (inactive)
COCCOC(=O)N1C(=O)[C@@]2(c3cc(C#CC4=CCCCC4)ccc31)[C@H](c1ccc(OCCO)cc1)N1[C@H](c3ccccc3)[C@H](c3ccccc3)OC(=O)[C@H]1[C@@H]2C(=O)N1CCc2cc(OC)c(OC)cc2C1 | 0.936 | 1.19 | 0.647 | 0.874 | 0.989 | 1.32 | -0.729 | 1.11 | -0.0709 | -2.35 (inactive)
COCCOC(=O)N1C(=O)[C@@]2(c3cc(C#CC4(O)CCCCCC4)ccc31)[C@H](c1ccccc1OCCO)N1[C@H](c3ccccc3)[C@H](c3ccccc3)OC(=O)[C@H]1[C@@H]2C(=O)N1CCc2cc(OC)c(OC)cc2C1 | 2.27 | 1.23 | 0.669 | 0.895 | 0.653 | 0.461 | -0.932 | 0.8 | 0.632 | -0.022 (inactive)
C=C(CCCC)/C(=C/C[C@H](OC(=O)c1ccncc1)c1ccc(OCCO)cc1)c1cc(C(=O)OC)ccc1OC | 1.07 | 1.18 | 0.525 | 0.438 | -0.0021 | 0.0508 | 0.313 | 0.394 | 0.704 | -0.723 (inactive)
C=CCNC(=O)[C@H]1[C@@H]2C(=O)O[C@@H](c3ccccc3)[C@@H](c3ccccc3)N2[C@@H](c2ccc(OCCO)cc2)[C@]12C(=O)Nc1ccc(C#CCC(C(=O)OC)C(=O)OC)cc12 | 2.47 | 1.2 | 0.413 | 0.858 | 0.929 | 0.826 | -0.765 | 0.385 | 0.887 | -0.275 (inactive)
COC(=O)C(CC#Cc1ccc2c(c1)[C@]1(C(=O)N2)[C@H](c2ccccc2OCCO)N2[C@H](c3ccccc3)[C@H](c3ccccc3)OC(=O)[C@H]2[C@@H]1C(N)=O)C(=O)OC | 1.6 | 1.22 | 0.473 | 0.711 | 0.619 | 0.168 | -0.153 | -0.0878 | 1.15 | -0.821 (inactive)
CC1CC/C=C\[C@H]2OC34C=CCN(Cc5ccccc5)C(=O)[C@H]3N(C(C)CO)C(=O)[C@@H]4C2C(=O)O1 (stereo not given in full) | -0.216 | -0.922 | -0.286 | -0.696 | 0.462 | -0.005 | 0.924 | 1.06 | -0.626 | -0.97 (inactive)
NC(=O)[C@@H]1[C@H]2C(=O)O[C@H](c3ccccc3)[C@H](c3ccccc3)N2[C@H](c2ccc(OCCO)cc2)[C@@]12C(=O)Nc1ccc(C#CC3=CCCCC3)cc12 | 0.823 | 1.21 | 1.33 | 1.01 | 1.22 | 0.413 | -1.87 | 0.741 | 0.632 | -2.48 (inactive)
COc1ccc([Si](C)(C)[C@@H]2[C@@H](CC(=O)N3Cc4ccccc4C[C@H]3CO)O[C@]3(C(=O)N(Cc4cccc(N5CCC5=O)c4)c4ccccc43)[C@H]2C)cc1 | 0.887 | 1.12 | 0.366 | 0.357 | 1.22 | 1.01 | -0.256 | 1.02 | 0.696 | -0.106 (inactive)
